From PubChem BioAssay (Tox21)
Records with an inconclusive call do not appear. Calls of active or inactive are those of the source. Unless noted, calls come from the whole dose curve; as a rule, active = well fitted curve in the direction sought with a large enough effect in the repeat runs; inconclusive = weak or mixed curves; inactive = no such curve, though single readings can be large; an effect the other way counts as inactive or inconclusive.

Experiments:
[1] = qHTS assay to identify small molecule antagonists of the thyroid receptor (TR) signaling pathway - cell viability counter screen (AID 743064); note: nearly all actives have a fitted effect of over 50% in size
Summary of the method: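 In-well cytotoxicity read by CellTiter-Fluor (30 min, 37 C) following 23.5 h exposure of GH3 cells bearing a TRE-luciferase sensor. Compounds were added alongside 1 nM (final) T3 to drive TR transactivation.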

[2] = qHTS assay to identify small molecule antagonists of the thyroid receptor (TR) signaling pathway (AID 743065); note: series mostly up to about 70 µM; nearly all actives have a fitted effect of over 55% in size
Summary of the method: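 Antagonism measured as loss of luciferase signal in GH3 cells stably carrying a TRE-luciferase reporter, co-treated with compound and T3 (1 nM final) for 23.5 h at 37 C. Viability was read in the same well by CellTiter-Fluor.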

[3] = test system: thyroid hormone receptor (rat, GH3 cells); test: qHTS assay to identify small molecule agonists of the thyroid receptor (TR) signaling pathway (AID 743066; calls by dose curve)
[4] = biological target: Estrogen receptor (Homo sapiens) (UniProt P03372); test: qHTS assay to identify small molecule antagonists of the estrogen receptor alpha (ER-alpha) signaling pathway (AID 743069; active = well fitted curve in the direction sought with a large enough effect in the signal ratio in the repeat runs, not every such curve was filed as active; the % refers to the signal ratio)
Estrogen receptor (Homo sapiens), sequence (P03372 whole entry, looked up): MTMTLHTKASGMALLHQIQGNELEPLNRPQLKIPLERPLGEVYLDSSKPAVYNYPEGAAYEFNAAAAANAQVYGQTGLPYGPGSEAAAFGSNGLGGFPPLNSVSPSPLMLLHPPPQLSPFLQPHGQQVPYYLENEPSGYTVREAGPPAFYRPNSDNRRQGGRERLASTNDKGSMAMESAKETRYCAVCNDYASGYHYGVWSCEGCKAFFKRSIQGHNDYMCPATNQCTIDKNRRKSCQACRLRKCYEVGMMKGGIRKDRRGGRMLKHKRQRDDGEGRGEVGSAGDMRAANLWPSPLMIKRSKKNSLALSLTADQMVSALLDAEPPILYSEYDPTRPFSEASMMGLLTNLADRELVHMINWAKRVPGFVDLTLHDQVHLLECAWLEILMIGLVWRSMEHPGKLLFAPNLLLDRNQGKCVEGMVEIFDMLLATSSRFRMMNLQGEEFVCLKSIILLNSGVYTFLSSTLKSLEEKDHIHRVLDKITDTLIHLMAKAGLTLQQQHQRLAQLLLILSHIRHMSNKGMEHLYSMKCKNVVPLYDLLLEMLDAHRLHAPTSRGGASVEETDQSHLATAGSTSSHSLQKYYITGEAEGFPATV
Summary of the method: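 Antagonist mode: compounds in DMSO were co-added with 17beta-estradiol to ER-alpha-bla HEK293 cells (2% charcoal-stripped serum) and left 18 h at 37C. Reporter inhibition was measured as FRET fluorescence after 2 h LiveBLAzer substrate at room temperature.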

[5] = qHTS assay to identify small molecule antagonists of the estrogen receptor alpha (ER-alpha) signaling pathway - cell viability counter screen (AID 743074; calls by dose curve;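 note: HEK293 cells carrying ER-alpha-UAS-bla reporter stimulated with 17beta-estradiol; nearly all actives have a fitted effect of over 45% in size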)
[6] = biological target: Estrogen receptor (Homo sapiens) (UniProt P03372); test: qHTS assay to identify small molecule agonists of the estrogen receptor alpha (ER-alpha) signaling pathway (AID 743075; calls by dose curve;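 note: HEK293 GripTite cells with ER-alpha and UAS-driven beta-lactamase reporter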)
[7] = biological target: Estrogen receptor (Homo sapiens) (UniProt P03372); test: qHTS assay to identify small molecule agonists of the estrogen receptor alpha (ER-alpha) signaling pathway using the BG1 cell line (AID 743079); note: nearly all actives have a fitted effect of over 20% in size; note: potency is the fitted concentration of half-maximal effect
[8] = qHTS assay to identify small molecule antagonists of the estrogen receptor alpha (ER-alpha) signaling pathway using the BG1 cell line (AID 743080; calls by dose curve;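 note: BG1 cells stimulated with 17beta-estradiol alongside compound; series mostly up to about 70 µM; nearly all actives have a fitted effect of over 25% in size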)
Summary of the method: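 BG1-Luc-4E2 cells (endogenous full-length ER-alpha, stable 4×ERE-luciferase) were starved 5 days in phenol-red-free medium with 10% charcoal-stripped FBS, plated 24 h, then given compound plus 17beta-estradiol for 21.5 h at 37 C; ONE-Glo luminescence read after 30 min.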

[9] = qHTS assay to identify small molecule antagonists of the estrogen receptor alpha (ER-alpha) signaling pathway using the BG1 cell line - cell viability counter screen (AID 743081);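 note: compound given together with 17beta-estradiol as the ER stimulus; series mostly up to about 70 µM; nearly all actives have a fitted effect of over 45% in size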
[10] = biological target: Aromatase (Homo sapiens) (UniProt P11511); test: qHTS assay to identify aromatase inhibitors (AID 743083); note: series mostly up to about 70 µM; nearly all actives have a fitted effect of over 55% in size
Aromatase (Homo sapiens), sequence (P11511 whole entry, looked up): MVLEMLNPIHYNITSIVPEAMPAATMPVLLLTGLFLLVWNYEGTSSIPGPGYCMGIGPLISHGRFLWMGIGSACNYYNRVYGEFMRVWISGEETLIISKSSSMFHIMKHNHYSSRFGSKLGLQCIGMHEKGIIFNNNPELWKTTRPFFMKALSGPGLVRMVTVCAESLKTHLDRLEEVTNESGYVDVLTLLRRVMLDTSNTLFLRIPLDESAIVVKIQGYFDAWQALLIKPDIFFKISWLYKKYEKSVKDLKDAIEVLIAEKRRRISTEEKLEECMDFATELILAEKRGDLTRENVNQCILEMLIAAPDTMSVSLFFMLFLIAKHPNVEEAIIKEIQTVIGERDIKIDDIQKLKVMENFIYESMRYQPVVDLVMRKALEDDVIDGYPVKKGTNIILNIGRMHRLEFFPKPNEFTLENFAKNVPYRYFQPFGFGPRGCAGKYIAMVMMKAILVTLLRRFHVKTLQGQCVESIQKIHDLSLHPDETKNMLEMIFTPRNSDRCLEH

Measured: Potency

CCCCCCCCCCCC(=O)OCC
inactive: all assays above

CC(C)CCCCCOC(=O)CS
not listed: [10]
inactive: all other assays above

C/C(=C(\CCO)SS/C(CCO)=C(\C)N(C=O)Cc1cnc(C)nc1N)N(C=O)Cc1cnc(C)nc1N
inactive: all assays above

OCC(O)c1ccccc1 (stereo not given)
inactive: all assays above

O=C1C=CCCC1
inactive: all assays above

O=c1[nH][nH]c2ccccc12
inactive: all assays above

CC(CCl)OC(C)CCl (stereo not given)
not listed: [10]
inactive: all other assays above

CCCC(=O)OCc1ccccc1
inactive: all assays above

Cc1c(N=C=O)cccc1N=C=O
inactive: all assays above

O=C(OCCOCCOCCOC(=O)c1ccccc1)c1ccccc1
inactive: all assays above

CC(C)(C(=O)O)c1ccc(C(O)CCCN2CCC(C(O)(c3ccccc3)c3ccccc3)CC2)cc1 (stereo not given)
not listed: [9] | [10]
inactive: all other assays above

O=C1CCCN1CCO
inactive: all assays above

CC(C)CC(C)(C)C
inactive: all assays above

CCOC(OCC)OCC
inactive: all assays above

O=C(O)c1ccccc1-n1cc(C(=O)O)c(=O)c2cc(Nc3c(F)cc(F)cc3Cl)c(Cl)cc21
inactive: all assays above

C=Cc1ccc(C=C)cc1
not listed: [5]
inactive: all other assays above

CC1(C)CC(O)CC(C)(C)N1[O]
inactive: all assays above

CC1(C)CC(=O)CC(C)(C)N1
not listed: [4]
inactive: all other assays above

N#CCCCC(C#N)CCC#N (stereo not given)
not listed: [7]
inactive: all other assays above

CC(=O)c1ccc(Cl)c(Cl)c1Cl
inactive: all assays above

CCc1ccc2c(c1)C(=O)c1ccccc1C2=O
active: [7] 27.3 µM
not listed: [4] | [8]
inactive: all other assays above

O=Cc1ccc(Cl)c([N+](=O)[O-])c1
inactive: [1] | [2] | [3] | [5] | [6] | [9]

CC1(C)C(=O)NC(=O)N1CO
not listed: [7]
inactive: all other assays above

COc1ccc(C(=O)Nc2ccccc2)cc1[N+](=O)[O-]
active: [7] 3.09 µM
not listed: [8]
inactive: all other assays above

C=CC(=O)OCCCCCCCCCC
inactive: all assays above
